From PubChem BioAssay (EPA / NIEHS)
Results filed as inconclusive are left out. Active and inactive are the calls of the source. The calls were made as follows, unless noted: active = hit-call score of the fitted dose curve at least 0.9, where 1 is the maximum; inconclusive = response in the unintended direction; inactive = score below 0.9.

Legend:
[1] = molecular target: Oxysterols receptor LXR-alpha (Homo sapiens) (UniProt Q13133); assay: ATG_LXRa_TRANS: Attagene TRANS-FACTORIAL HepG2 Assay for human Liver X Receptor alpha (LXRa) (AID 2282980); settings: HepG2 Attagene TRANS reporter, LXRa transactivation
Oxysterols receptor LXR-alpha (Homo sapiens), sequence (Q13133 whole entry, looked up, the tested form may be a part): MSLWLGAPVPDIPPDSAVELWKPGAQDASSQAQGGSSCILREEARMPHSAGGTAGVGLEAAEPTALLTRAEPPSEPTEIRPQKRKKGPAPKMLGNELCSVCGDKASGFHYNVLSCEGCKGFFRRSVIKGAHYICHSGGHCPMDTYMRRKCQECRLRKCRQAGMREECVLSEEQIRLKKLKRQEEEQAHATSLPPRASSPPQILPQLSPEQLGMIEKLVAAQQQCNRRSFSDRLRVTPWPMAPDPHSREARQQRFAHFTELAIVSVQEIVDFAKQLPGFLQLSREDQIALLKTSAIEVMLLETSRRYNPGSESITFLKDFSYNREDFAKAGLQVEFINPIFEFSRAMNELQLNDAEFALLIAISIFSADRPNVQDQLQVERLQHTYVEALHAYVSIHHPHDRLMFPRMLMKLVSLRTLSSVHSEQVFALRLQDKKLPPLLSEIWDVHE
In short: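 HepG2 cells transiently transfected with GAL4-UAS reporter units for chimeric NR-Gal4 proteins, exposed to chemicals for 24 h. Reporter mRNA quantified by RT-PCR and capillary electrophoresis; gain of signal fitted relative to DMSO.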

[2] = molecular target: Oxysterols receptor LXR-beta (Homo sapiens) (UniProt P55055); assay: ATG_LXRb_TRANS: Attagene TRANS-FACTORIAL HepG2 Assay for human Liver X Receptor beta (LXRb) (AID 2282981); settings: HepG2 Attagene TRANS GAL4-LXRb reporter, mRNA
Oxysterols receptor LXR-beta (Homo sapiens), sequence (P55055 whole entry, looked up, the tested form may be a part): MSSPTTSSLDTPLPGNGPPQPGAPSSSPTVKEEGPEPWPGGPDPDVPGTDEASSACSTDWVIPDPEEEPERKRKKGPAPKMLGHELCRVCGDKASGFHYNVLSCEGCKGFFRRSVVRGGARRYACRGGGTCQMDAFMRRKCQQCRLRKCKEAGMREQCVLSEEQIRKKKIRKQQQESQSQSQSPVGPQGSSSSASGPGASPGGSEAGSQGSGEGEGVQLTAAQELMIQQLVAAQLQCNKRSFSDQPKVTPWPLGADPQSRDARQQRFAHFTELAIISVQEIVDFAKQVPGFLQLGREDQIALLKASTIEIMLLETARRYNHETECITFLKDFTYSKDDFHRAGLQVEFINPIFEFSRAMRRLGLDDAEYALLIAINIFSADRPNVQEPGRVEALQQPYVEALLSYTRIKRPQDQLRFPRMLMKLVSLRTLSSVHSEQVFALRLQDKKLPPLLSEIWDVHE
In short: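 HepG2 cells transiently transfected with multiple reporter transcription units carrying chimeric NR-Gal4 proteins acting on GAL4-UAS reporters; compound exposure 24 h. Reporter mRNA quantified by RT-PCR, 6-FAM labelling, HpaI digestion and capillary electrophoresis; gain of signal versus DMSO.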

[3] = molecular target: Hepatocyte nuclear factor 4-alpha (Homo sapiens) (UniProt P41235); assay: ATG_HNF4a_TRANS: Attagene TRANS-FACTORIAL HepG2 Assay for human Hepatocyte Nuclear Factor 4 alpha (HNF4a) (AID 2282982); settings: HepG2 HNF4a transactivation reporter, mRNA readout
Hepatocyte nuclear factor 4-alpha (Homo sapiens), sequence (P41235 whole entry, looked up, the tested form may be a part): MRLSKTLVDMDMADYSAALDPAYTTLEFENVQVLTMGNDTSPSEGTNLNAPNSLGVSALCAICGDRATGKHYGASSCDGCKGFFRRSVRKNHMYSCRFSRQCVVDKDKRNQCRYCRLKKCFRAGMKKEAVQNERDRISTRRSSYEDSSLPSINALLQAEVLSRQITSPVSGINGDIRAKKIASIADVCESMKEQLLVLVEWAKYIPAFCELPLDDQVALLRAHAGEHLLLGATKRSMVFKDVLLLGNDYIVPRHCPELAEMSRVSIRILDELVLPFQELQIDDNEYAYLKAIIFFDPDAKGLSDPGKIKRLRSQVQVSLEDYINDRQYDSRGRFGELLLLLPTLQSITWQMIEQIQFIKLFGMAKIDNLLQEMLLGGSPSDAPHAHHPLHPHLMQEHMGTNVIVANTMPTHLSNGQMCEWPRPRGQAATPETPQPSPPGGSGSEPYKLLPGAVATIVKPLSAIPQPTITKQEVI
In short: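 HepG2 cells transiently transfected with multiplexed GAL4-UAS reporter units responsive to chimeric NR-GAL4 proteins; compound exposure 24 h. Reporter mRNA quantified by RT-PCR, 6-FAM labelling, HpaI digestion and capillary electrophoresis; gain of signal versus DMSO baseline.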

[4] = ATG_M_32_TRANS: Attagene TRANS-FACTORIAL HepG2 Assay for M32 Transcription Factor (Internal Marker) (AID 2282984); settings: HepG2 Attagene TRANS M32 internal marker reporter;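 also: transcript level of a background control reporter unit measured by RT-PCR and capillary electrophoresis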
In short: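 HepG2 cells transiently transfected with multiple GAL4-UAS reporter transcription units, dosed for 24 hours; reporter mRNA quantified by RT-PCR, 6-FAM primer extension, HpaI digestion and capillary electrophoresis. Gain-of-signal fitted versus DMSO baseline; internal background-control marker.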

[5] = molecular target: Nuclear receptor subfamily 4 group A member 2 (Homo sapiens) (UniProt P43354); assay: ATG_NURR1_TRANS: Attagene TRANS-FACTORIAL HepG2 Assay for human Nuclear Receptor Related Protein 1 (NURR1) (AID 2282985); settings: HepG2 Attagene TRANS reporter, mRNA readout
Nuclear receptor subfamily 4 group A member 2 (Homo sapiens), sequence (P43354 whole entry, looked up, the tested form may be a part): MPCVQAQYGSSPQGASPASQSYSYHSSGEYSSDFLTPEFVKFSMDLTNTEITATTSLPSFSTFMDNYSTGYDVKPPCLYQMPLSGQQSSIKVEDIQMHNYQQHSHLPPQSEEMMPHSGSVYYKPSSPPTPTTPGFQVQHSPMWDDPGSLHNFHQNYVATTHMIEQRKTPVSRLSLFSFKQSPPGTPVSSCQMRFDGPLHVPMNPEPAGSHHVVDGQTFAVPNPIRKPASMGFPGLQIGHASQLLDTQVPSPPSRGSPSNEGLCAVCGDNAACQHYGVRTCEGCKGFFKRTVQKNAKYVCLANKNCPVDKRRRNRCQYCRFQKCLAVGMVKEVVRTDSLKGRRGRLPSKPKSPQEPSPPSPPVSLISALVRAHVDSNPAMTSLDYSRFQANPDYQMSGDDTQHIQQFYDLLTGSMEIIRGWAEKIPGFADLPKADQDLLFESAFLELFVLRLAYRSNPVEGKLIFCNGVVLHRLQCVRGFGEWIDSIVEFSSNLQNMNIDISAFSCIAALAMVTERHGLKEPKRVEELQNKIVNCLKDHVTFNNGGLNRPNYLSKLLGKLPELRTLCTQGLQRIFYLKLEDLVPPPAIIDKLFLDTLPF
In short: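 HepG2 cells transiently transfected with GAL4-UAS reporter units and chimeric NR-Gal4 constructs; chemical exposure 24 h. Reporter mRNA quantified by RT-PCR, fluorescent labelling and capillary electrophoresis; gain of signal fitted relative to DMSO baseline.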

[6] = molecular target: Transcriptional activator Myb (Homo sapiens) (UniProt P10242); assay: ATG_Myb_CIS: Attagene CIS-FACTORIAL HepG2 Assay for human Myeloblastosis (Myb) Proto-Oncogene Transcription Factor (AID 2282986; active = hit-call score of the fitted dose curve at least 0.9, where 1 is the maximum; inactive = score below 0.9); settings: HepG2 Attagene CIS-FACTORIAL Myb reporter transcription; actives raise or lower the signal
Transcriptional activator Myb (Homo sapiens), sequence (P10242 whole entry, looked up): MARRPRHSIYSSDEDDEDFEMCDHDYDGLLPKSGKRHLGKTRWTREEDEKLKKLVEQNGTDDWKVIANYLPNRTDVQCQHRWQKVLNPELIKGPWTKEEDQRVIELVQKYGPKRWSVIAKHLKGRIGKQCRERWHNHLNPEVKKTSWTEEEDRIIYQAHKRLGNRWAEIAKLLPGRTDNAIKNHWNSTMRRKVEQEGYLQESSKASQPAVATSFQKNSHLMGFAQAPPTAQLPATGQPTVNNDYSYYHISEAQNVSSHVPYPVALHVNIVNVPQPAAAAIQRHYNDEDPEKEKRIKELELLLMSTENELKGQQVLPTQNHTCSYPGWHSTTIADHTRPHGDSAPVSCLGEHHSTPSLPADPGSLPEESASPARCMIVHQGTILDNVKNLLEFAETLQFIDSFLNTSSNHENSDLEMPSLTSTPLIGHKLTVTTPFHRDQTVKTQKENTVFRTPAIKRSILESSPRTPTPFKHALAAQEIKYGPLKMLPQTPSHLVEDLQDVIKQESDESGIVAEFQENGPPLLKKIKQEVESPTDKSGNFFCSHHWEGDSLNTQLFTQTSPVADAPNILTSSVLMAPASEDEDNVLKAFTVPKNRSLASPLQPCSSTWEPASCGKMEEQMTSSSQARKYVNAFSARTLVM
In short: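 Endogenous transcription factor activity at a Myb-responsive cis element is reported in human liver HepG2 cells after 24 h chemical treatment. Reporter mRNA is detected by RT-PCR and capillary electrophoresis fluorescence, with DMSO as baseline.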

[7] = molecular target: Glucocorticoid receptor (Homo sapiens) (UniProt P04150); assay: ATG_GR_TRANS: Attagene TRANS-FACTORIAL HepG2 Assay for human Glucocorticoid Receptor (GR) (AID 2282978); settings: HepG2 Attagene TRANS GR reporter, mRNA transcription;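 also: activators score as hits since higher reporter transcript over DMSO is fitted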
Glucocorticoid receptor (Homo sapiens), sequence (P04150 whole entry, looked up): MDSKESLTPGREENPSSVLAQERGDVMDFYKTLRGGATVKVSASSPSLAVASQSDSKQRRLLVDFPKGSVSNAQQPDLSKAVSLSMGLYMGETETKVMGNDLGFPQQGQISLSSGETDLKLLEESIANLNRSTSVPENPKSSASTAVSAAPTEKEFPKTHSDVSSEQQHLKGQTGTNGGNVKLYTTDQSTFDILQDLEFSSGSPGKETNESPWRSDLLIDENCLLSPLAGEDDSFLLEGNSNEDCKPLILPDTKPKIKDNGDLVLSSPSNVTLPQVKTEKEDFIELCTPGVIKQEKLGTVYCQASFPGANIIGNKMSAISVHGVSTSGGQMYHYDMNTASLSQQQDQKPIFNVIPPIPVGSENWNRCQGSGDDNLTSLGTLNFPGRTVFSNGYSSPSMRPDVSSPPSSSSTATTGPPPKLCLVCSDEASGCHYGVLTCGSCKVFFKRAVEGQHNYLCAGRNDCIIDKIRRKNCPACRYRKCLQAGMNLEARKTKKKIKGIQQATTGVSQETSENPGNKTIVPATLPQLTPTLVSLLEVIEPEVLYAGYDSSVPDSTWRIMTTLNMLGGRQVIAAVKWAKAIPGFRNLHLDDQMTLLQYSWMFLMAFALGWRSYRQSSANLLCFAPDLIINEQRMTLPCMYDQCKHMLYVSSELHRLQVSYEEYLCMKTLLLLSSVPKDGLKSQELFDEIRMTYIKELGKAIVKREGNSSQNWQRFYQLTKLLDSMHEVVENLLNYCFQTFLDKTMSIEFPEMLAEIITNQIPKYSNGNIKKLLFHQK
In short: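 Multiplexed TRANS reporter system, HepG2; 24 h exposure; RNA → oligo(dT) RT → reporter-specific PCR → 6-FAM primer extension → HpaI cut → CE fluorescence. Gain-of-signal vs DMSO.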

Measured: AC50

CCCCOC(=O)[C@@H](C)Oc1ccc(Oc2ccc(C(F)(F)F)cn2)cc1
inactive: all assays above

CCCOC(=O)NCCCN(C)C
inactive: [1] | [2] | [5] | [6]

CCOC(=O)[C@H](C)Oc1ccc(Oc2nc3ccc(Cl)cc3o2)cc1
inactive: [7] | [1] | [3] | [6]
active: [2] 50 µM

COC(=O)c1ccc(I)cc1S(=O)(=O)NC(=O)Nc1nc(C)nc(OC)n1
inactive: [2] | [3] | [6]

CCCCCOC(=O)COc1cc(N2C(=O)C3=C(CCCC3)C2=O)c(F)cc1Cl
not listed: [2]
inactive: all other assays above
